Data from PubChem BioAssay (NCATS).
“And” between values parts separate entries of the source, which are not always exact repeats. Identical values can stand only once. Records with an inconclusive call do not appear. Where a call stands in place of a potency, no number is given. The source made the active and inactive calls. Unless noted, calls come from the whole dose curve; as a rule, active = well fitted curve in the direction sought with a large enough effect; inconclusive = small, poorly fitted or top-dose-only effect, or another doubt; inactive = no such curve, though single readings can be large; an effect the other way counts as inactive or inconclusive.

Target: Cytochrome P450 2C9 (Homo sapiens) (UniProt P11712)
Sequence (P11712 whole entry, looked up): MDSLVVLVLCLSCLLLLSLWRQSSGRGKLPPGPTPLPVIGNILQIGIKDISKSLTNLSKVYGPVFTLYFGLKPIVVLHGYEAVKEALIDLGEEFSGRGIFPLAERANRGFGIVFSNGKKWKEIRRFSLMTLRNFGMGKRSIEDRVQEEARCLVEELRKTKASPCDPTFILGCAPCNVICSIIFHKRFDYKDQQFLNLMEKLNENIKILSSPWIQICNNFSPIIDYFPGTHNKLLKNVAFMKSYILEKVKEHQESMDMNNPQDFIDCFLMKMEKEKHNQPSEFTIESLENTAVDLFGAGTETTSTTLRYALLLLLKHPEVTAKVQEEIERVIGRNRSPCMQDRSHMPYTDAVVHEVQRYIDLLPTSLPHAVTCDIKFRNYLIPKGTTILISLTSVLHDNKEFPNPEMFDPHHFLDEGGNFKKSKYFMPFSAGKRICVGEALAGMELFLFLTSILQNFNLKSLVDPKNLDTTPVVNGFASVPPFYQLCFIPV
Test: Cytochrome P450 family 2 subfamily C member 9 (CYP2C9) small molecule antagonists: luciferase biochemical (cell-free) qHTS assay (AID 1645842; active = well fitted curve in the direction sought with a large enough effect in the repeat runs; an effect the other way counts as inactive or inconclusive; note: nearly all actives have a fitted effect of over 55% in size)
Conditions: P450-Glo CYP2C9 enzyme assay, luciferin luminescence; series mostly up to 57.4 µM
Method in brief: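 P450-Glo CYP2C9 system: proluciferin substrate with enzyme in mix containing 0.4% BSA, 10 min at room temperature, then NADPH regeneration solution added and incubated 1 h at 37C. Detection reagent stopped reaction; luminescence read after 20 min as RLU.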
Potency is the fitted concentration of half-maximal effect.

Structure (SMILES)	Potency
Cc1ccc2c(Br)cc(Br)c(O)c2n1	inactive
O=C(O)Cc1csc(-c2ccc(Cl)cc2)n1	inactive
CCCCN1C[C@H](O)[C@@H](O)[C@H](O)[C@H]1CO	inactive
CC(C)(C)CC(C)(C)c1ccc(O)c(-n2nc3ccccc3n2)c1	10.7 µM (active) and 6.92 µM (active)
CCCCCCCCNC(C)C(O)c1ccc(SC(C)C)cc1 (stereo not drawn)	inactive
Cc1c(-c2ccccc2)oc2c(C(=O)OCCN3CCCCC3)cccc2c1=O	inactive
COc1cc(C(=O)N2CCCCCCC2)cc(OC)c1OC	inactive
CC(=O)NCCCCCC(=O)O	inactive
Cc1cc(NS(=O)(=O)c2ccc(N)cc2)nc(C)n1	inactive
COc1cc(C)nc(-n2nc(C)cc2OC)n1	inactive
CC(=O)Nc1ccc(CC(=O)O)cc1	inactive
C#C[C@]1(O)CC[C@H]2[C@@H]3CCc4cc(OC)ccc4[C@H]3CC[C@@]21C	6.92 µM (active) and 4.25 µM (active)

Tested on: not listed separately
Test: Primary qHTS for inhibitors of nuclear receptor binding SET domain protein 2 (NSD2) in an isogenic RCH-ACV NSD2 p.E1099K mutant (9B) (AID 1645876); note: nearly all actives have a fitted effect of over 70% in size
Conditions: RCH-ACV (leukaemia line) NSD2 E1099K (9B) viability, CellTiter-Glo, 72 h; series mostly up to 44.9 µM

Structure (SMILES)	Potency
CC(=O)Oc1ccc(C)cc1	inactive
COc1ccc(CN(CCN(C)C)c2ncccn2)cc1	inactive
O=C(O)CCNC(=O)c1ccccc1	inactive
Cc1cccc(C)c1NC(=O)c1ccccc1C(=O)O	inactive
Cc1ncc(CO)c(C=O)c1O	inactive
CN(C)C(=O)Nc1ccc(Cl)c(Cl)c1	inactive
CCN(CC)CCNc1ccc(CO)c2sc3ccccc3c(=O)c12	2.66 µM (active)
COc1ccc(/C=N/NC(=O)c2ccncc2)cc1OC	inactive
CC(=O)Nc1ccc(OCC(O)CNC(C)C)cc1 (stereo not drawn)	inactive
O=S(=O)(O)c1ccc(O)cc1	inactive
COP(=O)(OC)OC(c1ccc(Cl)cc1)P(=O)(OC)OC (stereo not drawn)	inactive
CCCCCCCCCCCCCC(=O)OC(C)C	inactive
Cc1cc(-c2ccccc2)nnc1NCCN1CCOCC1	inactive
Cc1ccc(S(=O)(=O)NC(=O)NC2CCCC2)cc1	inactive
CCC(C(=O)OCCOCCN(CC)CC)c1ccccc1 (stereo not drawn)	inactive
CC(C)Cn1cnc2c1c(=O)n(C)c(=O)n2C	inactive
CC(=O)N[C@@H](CCC(=O)O)C(=O)O	inactive
Oc1c(Cl)cc(Cl)c(Cl)c1Cc1c(O)c(Cl)cc(Cl)c1Cl	5.96 µM (active)

Structure (SMILES)	Potency
OC(C#CCN1CCCC1)(c1ccccc1)c1ccccc1	inactive
N#CCC(=O)NN	inactive
CC(C)NCC(O)c1ccc2ccccc2c1 (stereo not drawn)	inactive
CCCCNC(=O)NS(=O)(=O)c1ccc(N)cc1	inactive
O=c1[nH]c(=O)n([C@H]2C[C@H](O)[C@@H](CO)O2)cc1F	13.3 nM (active) and 29.5 nM (active)
Nc1ccc(S(=O)(=O)NCc2ccccc2)cc1	inactive
Cc1ccc2c(Br)cc(Br)c(O)c2n1	7.5 µM (active)
O=C(O)Cc1csc(-c2ccc(Cl)cc2)n1	inactive
CCCCN1C[C@H](O)[C@@H](O)[C@H](O)[C@H]1CO	inactive
CC(C)(C)CC(C)(C)c1ccc(O)c(-n2nc3ccccc3n2)c1	inactive
CCCCCCCCNC(C)C(O)c1ccc(SC(C)C)cc1 (stereo not drawn)	10.6 µM (active)
Cc1c(-c2ccccc2)oc2c(C(=O)OCCN3CCCCC3)cccc2c1=O	inactive
COc1cc(C(=O)N2CCCCCCC2)cc(OC)c1OC	inactive
CC(=O)NCCCCCC(=O)O	inactive
Cc1cc(NS(=O)(=O)c2ccc(N)cc2)nc(C)n1	inactive
COc1cc(C)nc(-n2nc(C)cc2OC)n1	inactive
CC(=O)Nc1ccc(CC(=O)O)cc1	inactive
C#C[C@]1(O)CC[C@H]2[C@@H]3CCc4cc(OC)ccc4[C@H]3CC[C@@]21C	inactive
